Measured values published in the supplement of paper PMC8866396.
± gives the standard deviation of the averaged measurements.

Tests used:
[1] = tested on: IL-6-GFP PC-9GR; test: cell viability (CCK-8 OD) relative to DMSO control (fraction of control); higher = more viable cells; conditions: compound concentration: 10 uM; treatment time: 48 h
Outline: (§1)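 A purchased 510-compound library was screened at a final 10 μM for 48 h against PC-9 and PC-9GR lung cancer cells overexpressing IL-6-GFP via a lentiviral construct, seeded at 3000 cells/well in 96-well plates. GFP imaging was done on a parallel plate set. For viability, CCK-8 absorbance was recorded and each well's optical density was divided by that of the vehicle control well. There were two independent replicates.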

[2] = tested on: IL-6-GFP PC-9; test: as above; conditions: compound concentration: 10 uM; treatment time: 48 h
Outline: as §1

Structure (SMILES): Cc1c(C(=O)Nc2ccc(N3CC(C)OC(C)C3)nc2)cccc1-c1ccc(OC(F)(F)F)cc1 (stereo unspecified) [Sonidegib (Erismodegib, NVP-LDE225)]
- cell viability [1]: 1.05 ± 0.049
- cell viability [2]: 1.0769 ± 0.001

Structure (SMILES): Cl.Nc1ccn(C2OC(CO)C(O)C2(F)F)c(=O)n1 (stereo unspecified) [Gemcitabine HCl]
- cell viability [1]: 0.596 ± 0.012
- cell viability [2]: 0.566 ± 0.046

Structure (SMILES): Nc1nc(=O)c2c(CCc3ccc(C(=O)NC(CCC(=O)[O-])C(=O)[O-])cc3)c[nH]c2[nH]1.[Na+].[Na+] (stereo unspecified) [Pemetrexed]
- cell viability [1]: 0.483 ± 0.064
- cell viability [2]: 0.635 ± 0.1

Structure (SMILES): O.O.O=C([O-])CCNC(=O)c1ccc(N=Nc2ccc(O)c(C(=O)[O-])c2)cc1.[Na+].[Na+] [Balsalazide disodium]
- cell viability [1]: 1.24 ± 0.25
- cell viability [2]: 1.34 ± 0.11

Structure (SMILES): S=c1nc[nH]c2nc[nH]c12 [Mercaptopurine (6-MP)]
- cell viability [1]: 1.13 ± 0.24
- cell viability [2]: 1.33 ± 0.29

Structure (SMILES): Nc1nc(Cl)nc2c1ncn2C1CC(O)C(CO)O1 (stereo unspecified) [Cladribine]
- cell viability [1]: 0.941 ± 0.059
- cell viability [2]: 0.762 ± 0.076

Structure (SMILES): Cc1cccn2c(=O)c(-c3nnn[n-]3)cnc12.[K+] [Pemirolast potassium]
- cell viability [1]: 1.24 ± 0.25
- cell viability [2]: 1.23 ± 0.31

Structure (SMILES): COc1cc(C2c3cc4c(cc3C(OC3OC5COC(C)OC5C(O)C3O)C3COC(=O)C23)OCO4)cc(OC)c1O (stereo unspecified) [Etoposide]
- cell viability [1]: 0.779 ± 0.033
- cell viability [2]: 0.537 ± 0.17

Structure (SMILES): Cc1ccc(C(C)C)cc2c(C)ccc1-2 [Guaiazulene]
- cell viability [1]: 0.98 ± 0.15
- cell viability [2]: 0.275 ± 0.37

Structure (SMILES): COc1cc2nccc(Oc3ccc(NC(=O)NC4CC4)c(Cl)c3)c2cc1C(N)=O [Lenvatinib (E7080)]
- cell viability [1]: 1.11 ± 0.064
- cell viability [2]: 0.9 ± 0.081

Structure (SMILES): O=C(CCCCCCC(=O)Nc1ccccc1)NO [Vorinostat (SAHA, MK0683)]
- cell viability [1]: 0.449 ± 0.048
- cell viability [2]: 0.418 ± 0.095

Structure (SMILES): CC(=O)OC1CCC2(C)C(CCC3(C)C2C(=O)C=C2C4C(C)C(C)CCC4(C)CCC23C)C1(C)C(=O)O (stereo unspecified)
- cell viability [1]: 0.941 ± 0.28
- cell viability [2]: 1.09 ± 0.16

Structure (SMILES): CC(=O)c1c(C)c2cnc(Nc3ccc(N4CCNCC4)cn3)nc2n(C2CCCC2)c1=O.Cl
- cell viability [1]: 0.661 ± 0.17
- cell viability [2]: 0.694 ± 0.11

Structure (SMILES): C[Se]CC[C@H](N)C(=O)O [L-SelenoMethionine]
- cell viability [1]: 1.19 ± 0.22
- cell viability [2]: 1.28 ± 0.098

Structure (SMILES): Nc1cccc2c1C(=O)N(C1CCC(=O)NC1=O)C2=O (stereo unspecified) [Pomalidomide]
- cell viability [1]: 1.5 ± 0.33
- cell viability [2]: 1.22 ± 0.12

Structure (SMILES): O=C(Nc1ccc(O)cc1)c1ccccc1O [Osalmid]
- cell viability [1]: 1.3 ± 0.45
- cell viability [2]: 1.25 ± 0.1

Structure (SMILES): CNC(=O)c1ccc(N2C(=S)N(c3cnc(C#N)c(C(F)(F)F)c3)C(=O)C23CCC3)cc1F
- cell viability [1]: 1.03 ± 0.13
- cell viability [2]: 1.02 ± 0.11

Structure (SMILES): CCCCNC(=O)NS(=O)(=O)c1ccc(C)cc1 [Tolbutamide]
- cell viability [1]: 1.13 ± 0.081
- cell viability [2]: 1.2 ± 0.16

Structure (SMILES): Nc1ccccc1NC(=O)c1ccc(CNC(=O)OCc2cccnc2)cc1 [Entinostat (MS-275)]
- cell viability [1]: 0.59 ± 0.036
- cell viability [2]: 0.465 ± 0.028

Structure (SMILES): NC1CN(c2c(F)cc3c(=O)c(C(=O)O)cn(C4CC4F)c3c2Cl)CC12CC2.NC1CN(c2c(F)cc3c(=O)c(C(=O)O)cn(C4CC4F)c3c2Cl)CC12CC2.O.O.O (stereo unspecified) [Sitafloxacin Hydrate]
- cell viability [1]: 1.11 ± 0.072
- cell viability [2]: 1.01 ± 0.042

Structure (SMILES): NC(=S)N/N=C/c1ncccc1N [Triapine]
- cell viability [1]: 0.255 ± 0.16
- cell viability [2]: 0.287 ± 0.024

Structure (SMILES): COC1OC2OC3(C)CCC4C(C)CCC(C1C)C24OO3 (stereo unspecified) [Artemether]
- cell viability [1]: 1.29 ± 0.17
- cell viability [2]: 1.29 ± 0.052

Structure (SMILES): CCCCOc1ccc(CC(=O)NO)cc1 [Bufexamac]
- cell viability [1]: 1.2 ± 0.39
- cell viability [2]: 0.928 ± 0.073

Structure (SMILES): CCc1cc2c(cc1N1CCC(N3CCOCC3)CC1)C(C)(C)c1[nH]c3cc(C#N)ccc3c1C2=O
- cell viability [1]: 0.732 ± 0.081
- cell viability [2]: 0.584 ± 0.18

Structure (SMILES): CC(C(=O)O)c1ccc(C(=O)c2ccccc2)s1 (stereo unspecified) [Tiaprofenic acid]
- cell viability [1]: 0.905 ± 0.037
- cell viability [2]: 1.04 ± 0.17

Structure (SMILES): COc1c2occc2cc2ccc(=O)oc12 [Methoxsalen]
- cell viability [1]: 0.933 ± 0.062
- cell viability [2]: 0.839 ± 0.23

Structure (SMILES): CCOc1ccc(NC(C)=O)cc1 [Phenacetin]
- cell viability [1]: 1.24 ± 0.33
- cell viability [2]: 1.09 ± 0.054

Structure (SMILES): CC1CCN(C(=O)CC#N)CC1N(C)c1ncnc2[nH]ccc12.O=C(O)CC(O)(CC(=O)O)C(=O)O (stereo unspecified)
- cell viability [1]: 1.2 ± 0.23
- cell viability [2]: 1.26 ± 0.04

Structure (SMILES): C/C=C1/C2C=C(C)CC1(N)c1ccc(=O)[nH]c1C2 (single isomer, unassigned; (-)) [(-)-Huperzine A (HupA)]
- cell viability [1]: 1.17 ± 0.37
- cell viability [2]: 1.29 ± 0.053

Structure (SMILES): CC1(C(=O)O)CCC2(C)CCC3(C)C(=CC(=O)C4C5(C)CCC(OC6OC(C(=O)O)C(O)C(O)C6OC6OC(C(=O)O)C(O)C(O)C6O)C(C)(C)C5CCC43C)C2C1.N (stereo unspecified) [Ammonium Glycyrrhizinate]
- cell viability [1]: 1.42 ± 0.25
- cell viability [2]: 1.31 ± 0.014

Structure (SMILES): CNC(=O)C(NC(=O)C(CC(C)C)C(O)C(=O)NO)C(C)(C)C (stereo unspecified) [Marimastat (BB-2516)]
- cell viability [1]: 0.915 ± 0.038
- cell viability [2]: 1.14 ± 0.19

Structure (SMILES): NC(CO)(CO)CO.O=C(c1ccccc1)c1ccc2n1CCC2C(=O)O (stereo unspecified) [Ketorolac tromethamine salt]
- cell viability [1]: 0.948 ± 0.075
- cell viability [2]: 1.05 ± 0.19

Structure (SMILES): CC(C)OC(=O)CCC/C=C\CC1C(O)CC(O)C1CCC(O)CCc1ccccc1 (stereo unspecified) [Latanoprost]
- cell viability [1]: 0.776 ± 0.15
- cell viability [2]: 1 ± 0.26
